Tau ThT inhib = tau fibrillization inhibition (ThT binding). P10636. recombinant tau K18 P301L, heparin-induced fibrillization, ThT fluorescence. Potency, µM (doses to about 57.4 µM), inactives show at the highest dose activity, negative = inhibition, actives largely listed as inhibitors. 270,000 tested, 2.1% active; note: nearly all actives have a fitted effect of over 55% in size
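Using a mix of unlabeled (15 uM) and Alexa 594-labeled (0.24 uM) tau K18 P301L, heparin-triggered fibrillization over 6 hr at 37 C was scored by ThT fluorescence.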
Tau FP inhib = blocks human tau fibril formation measured by polarization | K18 P301L tau heparin fibrillization, Alexa594 FP, 6 h | Potency, µM (titrated, usually from 57.7 µM), for inactives: at the top dose activity, negative = inhibition, actives largely listed as inhibitors | 280,000 tested, 0.39% active | AID 1468; note: nearly all actives have a fitted effect of over 55% in size
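FP of Alexa 594-tau after heparin (20 uM) induction. Substrate: human K18 P301L, 15 uM unlabeled, 0.24 uM labeled. Buffer 100 mM sodium acetate pH 7. 6 hr, 37 C.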
Tau fluor cs = counter-screen for tau fibril formation inhibitors. tau K18 P301L Alexa594 fluorescence, heparin fibrillization. Potency, µM (top dose mostly 57.7 µM), for inactives: top-dose activity change, negative = decrease. 280,000 tested, 0.93% active; note: nearly all actives have a fitted effect of over 55% in size
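Human tau K18 P301L (15 uM unlabeled, 0.24 uM Alexa 594-labeled) in 100 mM sodium acetate pH 7 with 20 uM heparin, 6 hr at 37 C. ThT 30 uM added, 1 hr ambient; Alexa 594 FP and total fluorescence read at 555/632 nm.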
NPSR antagonist = neuropeptide S receptor (human) antagonism, cAMP. Potency, µM (top dose mostly 38.3 µM), for inactives: at the highest dose activity change, negative = inhibition, actives largely listed as inhibitors. AID 1461. CHO-NPSR cells, cAMP TR-FRET, antagonist mode. 220,000 tested, 1% active. Q6W5P4; note: nearly all actives have a fitted effect of over 50% in size
Target sequence (Q6W5P4 whole entry, looked up): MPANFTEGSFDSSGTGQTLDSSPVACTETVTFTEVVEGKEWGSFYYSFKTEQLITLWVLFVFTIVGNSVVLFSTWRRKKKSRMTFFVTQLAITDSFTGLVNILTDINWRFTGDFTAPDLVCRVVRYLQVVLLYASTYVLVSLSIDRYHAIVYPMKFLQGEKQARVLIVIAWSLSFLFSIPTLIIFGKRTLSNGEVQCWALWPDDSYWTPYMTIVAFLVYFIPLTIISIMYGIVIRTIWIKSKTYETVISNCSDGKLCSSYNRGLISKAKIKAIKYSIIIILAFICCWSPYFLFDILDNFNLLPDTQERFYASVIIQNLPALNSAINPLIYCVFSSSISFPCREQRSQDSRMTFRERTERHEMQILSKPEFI
HPGD inh = blocks human HPGD enzyme activity | 150,000 tested, 4.3% active | purified HPGD, NADH fluorescence kinetic, PGE2 substrate | Potency, µM, for the others: at the highest dose activity change, negative = inhibition, most hits filed as inhibitors; active = well fitted inhibition curve with a large enough effect, not every such curve was filed as active; inconclusive = small, poorly fitted or top-dose-only effect, or another doubt; inactive = no such curve, though single readings can be large or run the other way
Target sequence (P15428 whole entry, looked up): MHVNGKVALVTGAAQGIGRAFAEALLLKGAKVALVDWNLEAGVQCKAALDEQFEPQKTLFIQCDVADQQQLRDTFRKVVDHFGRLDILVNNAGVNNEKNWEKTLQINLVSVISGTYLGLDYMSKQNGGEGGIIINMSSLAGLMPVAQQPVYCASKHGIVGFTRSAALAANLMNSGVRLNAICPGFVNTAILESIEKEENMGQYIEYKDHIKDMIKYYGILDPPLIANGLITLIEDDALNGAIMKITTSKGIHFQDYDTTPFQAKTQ
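NADH formation kinetics: reaction with 30 uM PGE2 and 1 mM NAD+ (final), 20 nM enzyme, Tris-HCl pH 8 with Tween 20, after 15 min compound preincubation at room temperature. Fluorescence change, last versus first of five reads.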
ALDH1A1 inh = inhibitors of human aldehyde dehydrogenase 1A1 | Purified ALDH1A1, NADH fluorescence, propionaldehyde substrate | Potency, µM (series often up to 75.3 µM), without a hit: at the top dose activity, negative = inhibition, usual class: inhibitors | 220,000 tested, 7.3% active; active = well fitted inhibition curve with a large enough effect, not every such curve was filed as active; inconclusive = small, poorly fitted or top-dose-only effect, or another doubt; inactive = no such curve, though single readings can be large or run the other way;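 note: plate controls were no enzyme wells and a reference inhibitor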
* hit, by the source's call; ? = inconclusive; . = no result shown; [ ] = remark or other dose. A selection: hits, their analogues and other compounds. The true share with any hit is near 9.5%. Unless noted, calls come from the whole dose curve; as a rule, active = well fitted curve in the direction sought with a large enough effect; inconclusive = small, poorly fitted or top-dose-only effect, or another doubt; inactive = no such curve, though single readings can be large; an effect the other way counts as inactive or inconclusive. Unless noted, % is set by controls: 0 for no effect and ±100 for the full control effect; potency is the fitted concentration of half-maximal effect.

SMILES | Tau ThT inhib | Tau FP inhib | Tau fluor cs | NPSR antagonist | HPGD inh | ALDH1A1 inh
CSc1nc(C)c(Oc2ccccc2)c(=O)n1C | -2% | -1% | 3% | -10%[46.1 µM] | 13µM* | 13%
CCOc1cc(C2Nc3ccccc3C(=O)N2c2ccccc2)ccc1O (stereo unspecified) | -7% | 2% | -7% | -2%[46.1 µM] | ? | ?
CCCC(=O)Nc1ccccc1C(=O)OCc1cc(=O)n2nc(C(C)C)sc2n1 | 2% | 10% | 12% | . | . | .
CCOc1ccc(OCCN2C(=O)NC(Cc3c[nH]c4ccccc34)C2=O)cc1 (stereo unspecified) | -11% | 6% | -26% | -13%[46.1 µM] | -11% | 6%
Cc1ccc(CSc2cn(CC(=O)N3CCCCCC3)c3ccccc23)cc1 | ? | 9% | -22% | . | . | .
O=[N+]([O-])c1cccc(NC(=S)NCc2ccncc2)c1 | -11% | ? | -13% | 1% | . | 9.5µM*
COc1ccc(NC2CCN(C3CC(=O)N(c4ccc(F)c(Cl)c4)C3=O)CC2)cc1 (stereo unspecified) | ? | 8% | -22% | -7%[46.1 µM] | ? | 1.1µM*
CCCn1c(-c2ccc(F)cc2)nc2c(NC3CCN(Cc4ccccc4)CC3)nc(C)nc21 | -7% | -4% | -11% | . | ? | ?
CCc1cc(=O)oc2cc(C)c(CN3CCCC(C)C3)c(O)c12 (stereo unspecified) | ? | 4% | -16% | -9%[46.1 µM] | -8% | ?
Nc1ccc2oc(-c3ccc4nc[nH]c4c3)nc2c1 | 14µM* | 4% | ? | 16%[46.1 µM] | -17% | ?
O=C(CSc1nc2nc3c(cc2c(=O)n1-c1ccccc1)CCCC3)Nc1cccc2ccccc12 | -10% | 10% | -7% | -17% | -10% | 7.9µM*
CCn1c(=O)cc(OCC(=O)NCc2ccc(F)cc2Cl)c2ccccc21 | -16% | -6% | -16% | . | . | .
Oc1ccc(C=Nc2ccc3ncccc3c2)c(O)c1 | 6.3µM* | ? | ? | 15%[7.67 µM] | ? | 28µM*
CC1=C(C(=O)Nc2cccc(Cl)c2)C2(CCCCCC2)OC1=O | 5% | 4% | 1% | . | . | .
CN(C)c1ccc(-c2nc3ccc(Cl)cn3c2Nc2ccc3c(c2)OCCO3)cc1 | ? | 12% | ? | . | . | .
Cc1ccc(NC(=O)CCSc2nc(-c3ccco3)cc(C(F)(F)F)n2)cc1F | 12% | ? | -28% | . | . | .
COc1ccc(NC(=O)CSc2nnc(NC(=O)NC3CCCCC3)s2)cc1OC | ? | 3% | ? | . | . | .
S=c1[nH]nc(-c2cccnc2)n1-c1ccccc1 | -16% | -2% | -6% | 3%[46.1 µM] | -27% | 7.9µM*
Cc1ccc(C(C(=O)Nc2ccc(C(C)C)cc2)N(C)C(=O)c2ccc(=O)[nH]c2)cc1 (stereo unspecified) | -8% | -6% | -15% | -20% | . | ?
Cc1ccc(C)c(-n2nnnc2SCC(=O)NNC(=O)c2ccco2)c1 | -1% | -1% | 1% | -13% | . | 8.9µM*
O=C(NCc1ccccc1)c1nn(-c2ccccc2)nc1CO | 1% | 0% | -2% | . | . | .
CCc1cc2c(=O)n(Cc3ccco3)c(SCC(=O)NC3CCS(=O)(=O)C3)nc2s1 (stereo unspecified) | -8% | 0% | -2% | -12% | . | 10µM*
Cc1ccc(NS(=O)(=O)c2ccc3[nH]c4c(c3c2)CCCCCC4)cc1 | -12% | ? | 11µM*[quencher] | . | . | .
CCOC(=O)c1ccc(NC(=S)NNC(=O)COC)cc1 | 4% | 7% | 8% | 2% | -20% | 8.9µM*
O=C1SCC(c2ccccc2)=NN1Cc1ccccc1 | -7% | 0% | -12% | -3% | -21% | ?
SMILES | Tau ThT inhib | Tau FP inhib | Tau fluor cs | NPSR antagonist | HPGD inh | ALDH1A1 inh
C/C=C/c1ccc(OCCCNC(C)CC)c(OC)c1 (stereo unspecified) | -10% | 10% | 9% | -7%[46.1 µM] | -9% | 16µM*
Cc1cc(C)c(S(=O)(=O)NCC23C=CC(O2)C2C(=O)N(c4ccccc4)C(=O)C23)c(C)c1 (stereo unspecified) | -15% | -2% | -9% | -13%[46.1 µM] | 35µM* | 2.5µM*
N#CC(C#N)=C(N)/C(C#N)=C/c1ccc2[nH]ccc2c1 | 14µM* | -13% | ? | . | . | 13µM*
CCOc1ccc(-c2cc3c(=O)n(CC(=O)NCc4ccc(F)cc4)ccn3n2)cc1 | 1% | 6% | 4% | . | . | .
O=C(Cn1nc2c(cc1=O)CCCC2)NCc1ccccc1 | -2% | 11% | -6% | . | . | .
Cc1cc(C)n(-c2ccc(C(=O)NC(C)C)cc2)n1 | -7% | ? | -7% | 19%[46.1 µM] | 20µM* | -6%
CSc1nsc(SCC(=O)Nc2nc3ccc(C)cc3s2)n1 | ? | ? | -24% | 0%[46.1 µM] | -15% | 40µM*
CCOC(=O)c1ccc(CC(=O)c2ccc(O)c(O)c2O)o1 | 16µM* | 22µM* | ? | -5% | . | 10µM*
CCCN1C(=O)S/C(=C\c2ccc(N3CCOCC3)cc2C)C1=O | ? | 3% | -27% | -27%[46.1 µM] | -11% | 1.6µM*
CCN1CCN(c2cc(C)c3cc(NC(=O)c4cc(OC)c(OC)c(OC)c4)ccc3n2)CC1 | ? | 12% | ? | . | . | .
O=C(CCNc1ccc(F)cc1)c1ccco1 | -14% | 1% | -1% | 14%[46.1 µM] | -2% | 1.4µM*
COc1ccc(N2CCN(C(=O)c3ccccc3)CC2)c([N+](=O)[O-])c1 | ? | 0% | -9% | 11% | . | ?
Cc1cc(/C=N/n2cnnc2)c(O)c([N+](=O)[O-])c1 | 4µM* | 11% | -6% | -15% | -22% | -6%
Cc1ccc(C=C2C(=O)c3ccccc3C2=O)o1 | 8.9µM* | ? | 4% | 3% | -7% | -16%
CCN(CC)S(=O)(=O)c1ccc(OC)c(NC(=O)c2cccs2)c1 | -12% | 3%[2.34 µM] | -9% | 26% | . | ?
O=C(NCCc1c[nH]c2ccc(Cl)cc12)c1cccnc1 | -8% | 7% | -10% | -13%[46.1 µM] | 16µM* | 11%
COc1ccccc1C(=O)Nc1ncc2c(n1)CC(c1ccco1)CC2=O (stereo unspecified) | ? | -4% | -9% | -24%[46.1 µM] | -6% | 8.9µM*
Cc1[nH]nc(Nc2ccc(C(C)C)cc2)c1[N+](=O)[O-] | 13µM* | -1% | ? | -12% | . | .
N#Cc1ccccc1CSc1nnc(-c2ccccc2)o1 | -5% | -1% | -20% | . | . | .
c1csc(-c2nnsc2-c2nc3ccccc3[nH]2)c1 | ? | -14% | ? | ? | ? | 10µM*
C=CCc1cc(C)ccc1OCCOCCn1ccnc1 | -8% | 3% | -2% | 7% | 1% | 25µM*
CCOC(=O)c1scc(-c2ccccc2)c1S(=O)(=O)Nc1ccc(N(C)C)cc1 | ? | -1% | ? | . | . | .
O=[N+]([O-])c1cccc(Cl)c1CSc1ccccn1 | -4% | -2% | -17% | -1% | . | 20µM*

High-throughput results deposited in PubChem by National Center for Advancing Translational Sciences (NCATS).
